In PubChem BioAssay (Tox21):
Inconclusive results are not listed. Calls of active or inactive are those of the source. Unless noted, calls follow the shape of the full dose curve.

Legend:
[1] = Nuclear factor erythroid 2-related factor 2/antioxidant responsive element (Nrf2/ARE) small molecule agonists: qHTS cell viability counter screen in human keratinocytes (AID 1919968; active = well fitted curve in the direction sought with a large enough effect in the repeat runs; an effect the other way counts as inactive or inconclusive; also: nearly all actives have a fitted effect of over 55% in size)
Outline: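 Measured as CellTiter-Fluor fluorescence, this readout tracks cytotoxicity in the same wells as the ARE-luciferase screen. HaCaT reporter cells (1,500/well) received compounds after a 5 h pre-incubation and were exposed for 23 h.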

[2] = biological target: Gonadotropin-releasing hormone receptor (Homo sapiens) (UniProt P30968); assay: Human gonadotropin-releasing hormone receptor (GnRHR) small molecule agonists, calcium flux assay in GnRHR-HEK293 cells (AID 1920063); also: nearly all actives have a fitted effect of over 35% in size
Gonadotropin-releasing hormone receptor (Homo sapiens), sequence (P30968 whole entry, looked up): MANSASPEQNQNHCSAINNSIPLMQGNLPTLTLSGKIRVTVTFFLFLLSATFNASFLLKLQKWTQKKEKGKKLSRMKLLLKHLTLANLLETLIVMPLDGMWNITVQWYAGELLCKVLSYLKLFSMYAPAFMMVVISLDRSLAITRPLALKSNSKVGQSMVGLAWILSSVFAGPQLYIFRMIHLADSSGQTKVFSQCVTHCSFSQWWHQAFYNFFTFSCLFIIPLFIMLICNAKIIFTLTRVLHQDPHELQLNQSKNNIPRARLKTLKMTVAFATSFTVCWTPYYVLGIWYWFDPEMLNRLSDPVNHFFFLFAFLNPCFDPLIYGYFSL
Outline: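 Fluorescence kinetics (480 nm excitation, 540 nm emission; 3 min, 1 s steps) report calcium mobilisation in human GnRHR-HEK293 cells in agonist mode. Dye incubation: 1 h, 37 C.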

[3] = biological target: KiSS-1 receptor (Homo sapiens) (UniProt Q969F8); assay: Human kisspeptin (KISS1R) small molecule agonists, calcium flux assay in KISS1R-HEK293 cells (AID 1920064; active = well fitted curve in the direction sought with a large enough effect in the repeat runs; an effect the other way counts as inactive or inconclusive)
KiSS-1 receptor (Homo sapiens), sequence (Q969F8 whole entry, looked up): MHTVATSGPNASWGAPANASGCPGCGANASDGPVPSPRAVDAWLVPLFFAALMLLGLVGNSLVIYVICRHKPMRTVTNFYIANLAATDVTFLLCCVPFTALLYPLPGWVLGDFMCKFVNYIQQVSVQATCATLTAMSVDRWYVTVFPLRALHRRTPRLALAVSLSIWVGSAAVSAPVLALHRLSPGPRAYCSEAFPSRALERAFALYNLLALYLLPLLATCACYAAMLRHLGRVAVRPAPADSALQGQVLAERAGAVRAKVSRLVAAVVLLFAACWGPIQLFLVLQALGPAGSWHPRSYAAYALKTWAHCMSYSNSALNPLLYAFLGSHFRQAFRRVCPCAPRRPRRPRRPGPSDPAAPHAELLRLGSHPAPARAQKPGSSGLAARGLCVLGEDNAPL
Outline: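 Measures KISS1R agonism through calcium-sensitive dye fluorescence in stably transfected HEK293 cells, read for 3 min after pin-tool compound delivery; 15-point titrations in triplicate.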

[4] = G protein-coupled receptor (GPCR) small molecule agonists, calcium flux assay: HEK293 wild type cell line counter screen (AID 1920065)
Outline: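 Readout: fluorescence at 480 nm excitation/540 nm emission, sampled at 1 s intervals for 3 min. Cells had been cultured 18 h, then dye-loaded 1 h at 37 C before compound or ATP addition.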

[5] = p53 small molecule agonists, cell-based qHTS assay with human liver microsomes (AID 1963577);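 also: p53 response element beta-lactamase reporter cells with liver microsomes plus NADPH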
Outline: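 In this qHTS, p53 response-element beta-lactamase cells receive test compound together with a microsome/NADPH activating system (0.5 mg/mL final each) and are incubated 16 h at 37 C before LiveBLAzer fluorescence detection.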

[6] = p53 small molecule agonists, cell-based qHTS assay with rat liver microsomes (AID 1963578)
Outline: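 Agonist mode in p53RE-bla reporter cells, with compounds co-incubated 16 h at 37 C alongside 0.5 mg/mL rat liver microsomes and 0.5 mg/mL NADPH (final), followed by a 2 h LiveBLAzer detection step.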

[7] = p53 small molecule agonists, cell-based qHTS assay with human liver microsomes: qHTS cell viability counter screen (AID 1963579); also: nearly all actives have a fitted effect of over 45% in size
Outline: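 Metabolically activated exposure: compounds, human liver microsomes and NADPH (0.5 mg/mL final apiece) were added to p53RE-bla cells seeded 5 h earlier, left 16 h at 37 C, and then assessed for viability by CellTiter-Glo luminescence.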

[8] = p53 small molecule agonists, cell-based qHTS assay with rat liver microsomes: qHTS cell viability counter screen (AID 1963580); also: nearly all actives have a fitted effect of over 45% in size
Outline: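 In HCT-116 cells carrying a p53 response element-bla reporter, compounds were metabolically activated in situ by rat liver microsomes with NADPH over 16 h. Cell ATP content then served as the cytotoxicity measure.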

[9] = p53 small molecule agonists, cell-based qHTS assay: qHTS cell viability counter screen (AID 1963581); also: nearly all actives have a fitted effect of over 45% in size
Outline: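 In the same plates used for the p53 bla reporter, HCT-116 cells given compounds for 16 h at 37 C received CellTiter-Glo; luminescence was recorded 30 min later at room temperature.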

[10] = p53 small molecule agonists, cell-based qHTS assay (AID 1963582; active = well fitted activation curve with a large enough effect in the signal ratio in the repeat runs, not every such curve was filed as active; the % refers to the signal ratio)
Outline: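 Compounds are pin-transferred in DMSO onto p53RE-bla cells and incubated 16 h at 37 C. The B/G FRET beta-lactamase substrate is then applied for 2 h at RT and fluorescence recorded.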

[11] = biological target: 5-hydroxytryptamine receptor 2A (Homo sapiens) (UniProt P28223); assay: 5-hydroxytryptamine receptor 2A (HTR2A) small molecule antagonists, cell-based qHTS assay (AID 1963586); also: nearly all actives have a fitted effect of over 45% in size
5-hydroxytryptamine receptor 2A (Homo sapiens), sequence (P28223 whole entry, looked up): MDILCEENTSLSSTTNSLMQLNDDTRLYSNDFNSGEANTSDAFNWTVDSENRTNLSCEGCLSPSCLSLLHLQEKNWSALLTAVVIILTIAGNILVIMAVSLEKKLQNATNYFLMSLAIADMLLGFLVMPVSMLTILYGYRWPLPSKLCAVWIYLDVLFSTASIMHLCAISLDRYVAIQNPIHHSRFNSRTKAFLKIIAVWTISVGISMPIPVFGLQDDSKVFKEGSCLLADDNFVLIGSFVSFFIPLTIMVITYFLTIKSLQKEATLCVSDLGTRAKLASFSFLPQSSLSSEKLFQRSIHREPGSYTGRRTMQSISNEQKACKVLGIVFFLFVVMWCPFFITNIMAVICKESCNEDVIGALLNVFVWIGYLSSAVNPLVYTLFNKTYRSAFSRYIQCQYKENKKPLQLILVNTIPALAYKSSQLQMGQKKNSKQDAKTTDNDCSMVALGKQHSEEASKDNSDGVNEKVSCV
Outline: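 Antagonist-mode intracellular calcium assay: DOI (4 nM) added after 5 min compound pre-incubation at room temperature to dye-loaded HTR2A-CHO cells. Fluorescence followed for 3 min, sampled every second.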

[12] = biological target: 5-hydroxytryptamine receptor 2A (Homo sapiens) (UniProt P28223); assay: 5-hydroxytryptamine receptor 2A (HTR2A) small molecule agonists, cell-based qHTS assay (AID 1963587); also: nearly all actives have a fitted effect of over 30% in size
Outline: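 HTR2A-CHO cells, plated 18 h at 37 C/5% CO2, dye-loaded 1 h at 37 C; compounds in DMSO added by pin tool (agonist mode). Intracellular calcium flux read as kinetic fluorescence on FDSS over 2 min at 1 s intervals.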

[13] = biological target: Muscarinic acetylcholine receptor M1 (Homo sapiens) (UniProt P11229); assay: Cholinergic receptor muscarinic 1 (CHRM1) small molecule antagonists, cell-based qHTS assay (AID 1963588); also: nearly all actives have a fitted effect of over 40% in size
Muscarinic acetylcholine receptor M1 (Homo sapiens), sequence (P11229 whole entry, looked up): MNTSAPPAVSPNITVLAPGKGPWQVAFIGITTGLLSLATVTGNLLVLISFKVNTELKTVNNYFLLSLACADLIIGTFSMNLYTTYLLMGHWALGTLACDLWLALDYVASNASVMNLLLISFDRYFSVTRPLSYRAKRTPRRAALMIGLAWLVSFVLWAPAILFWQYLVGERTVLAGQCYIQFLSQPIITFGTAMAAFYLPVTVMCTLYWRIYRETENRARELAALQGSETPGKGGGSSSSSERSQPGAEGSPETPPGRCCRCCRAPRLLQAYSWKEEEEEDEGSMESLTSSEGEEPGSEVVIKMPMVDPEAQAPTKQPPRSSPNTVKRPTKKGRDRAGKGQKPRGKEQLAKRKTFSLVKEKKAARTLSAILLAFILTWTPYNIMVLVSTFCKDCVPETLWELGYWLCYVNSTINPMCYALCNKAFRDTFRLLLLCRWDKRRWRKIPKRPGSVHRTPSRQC
Outline: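 CHRM1-CHO calcium-flux assay, antagonist mode. Cells were seeded 18 h, dye-loaded 1 h at 37 C and given compound for 5 min at RT, then acetylcholine was added at 50nM. FDSS fluorescence was read 3 min; 15 concentrations, three runs.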

[14] = biological target: Muscarinic acetylcholine receptor M1 (Homo sapiens) (UniProt P11229); assay: Cholinergic receptor muscarinic 1 (CHRM1) small molecule agonists, cell-based qHTS assay (AID 1963589); also: nearly all actives have a fitted effect of over 35% in size
Outline: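 Each compound was tested at 15 concentrations across three independent runs on dye-loaded CHO cells stably expressing human CHRM1, reading intracellular calcium fluorescence kinetically at 1 sec intervals.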

[15] = cAMP Responsive Elements (CRE) small molecule agonists, cell-based qHTS assay (AID 1963590)
Outline: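 Cell line: CRE-bla HEK 293T; medium DMEM/10% dialyzed FBS/0.1 mM NEAA/1 mM pyruvate/25 mM HEPES; 3 h compound exposure; beta-lactamase FRET readout after 2 h substrate loading at RT.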

[16] = cAMP Responsive Elements (CRE) small molecule antagonists, cell-based qHTS assay (AID 1963591; active = well fitted inhibition curve with a large enough effect in the signal ratio in the repeat runs, not every such curve was filed as active; the % refers to the signal ratio)
Outline: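 Inhibition of NKH477-driven (0.25 uM final) CRE-beta-lactamase signal in HEK293T cells, 3 h compound exposure at 37 °C, detected by FRET substrate fluorescence.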

[17] = biological target: Beta-2 adrenergic receptor (Homo sapiens) (UniProt P07550); assay: Adrenergic beta2 receptor (ADRB2) small molecule antagonists, cell-based qHTS assay (AID 1963592); also: series mostly up to about 92 µM; nearly all actives have a fitted effect of over 50% in size
Beta-2 adrenergic receptor (Homo sapiens), sequence (P07550 whole entry, looked up): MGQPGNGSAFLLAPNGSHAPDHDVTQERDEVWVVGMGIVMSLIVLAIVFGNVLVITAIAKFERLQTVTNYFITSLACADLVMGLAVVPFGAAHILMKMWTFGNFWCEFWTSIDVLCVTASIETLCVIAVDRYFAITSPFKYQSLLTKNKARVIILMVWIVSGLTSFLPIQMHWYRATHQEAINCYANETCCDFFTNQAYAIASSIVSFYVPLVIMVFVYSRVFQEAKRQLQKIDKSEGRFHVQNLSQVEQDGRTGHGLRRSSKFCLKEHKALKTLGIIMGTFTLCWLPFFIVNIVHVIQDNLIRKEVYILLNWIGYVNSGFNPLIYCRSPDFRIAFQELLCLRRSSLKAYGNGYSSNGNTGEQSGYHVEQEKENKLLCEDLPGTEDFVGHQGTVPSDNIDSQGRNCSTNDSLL
Outline: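 Cells (CHO, stable ADRB2 overexpression) incubated 18-20hr at 37C; compounds added from DMSO; agonist mix (1nM isoproterenol, 100uM IBMX, 25uM Ro-20-1724) added; 0.5hr RT; d2-cAMP and anti-cAMP-cryptate added; 1hr RT; 665/615 nm read.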

[18] = biological target: Beta-2 adrenergic receptor (Homo sapiens) (UniProt P07550); assay: Adrenergic beta2 receptor (ADRB2) small molecule agonists, cell-based qHTS assay (AID 1963593);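 also: CHO cells stably overexpressing human ADRB2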
Outline: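 CHO cells stably over-expressing ADRB2 were plated overnight at 37C, then dosed with compounds plus a stimulation mix containing 100uM IBMX and 25uM Ro-20-1724 for 0.5hr at room temperature. cAMP was measured by HTRF competition, 1hr.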

[19] = biological target: D(2) dopamine receptor (Homo sapiens) (UniProt P14416); assay: Dopamine D2 receptor (DRD2) small molecule agonists, cell-based qHTS assay (AID 1963594); also: nearly all actives have a fitted effect of over 35% in size
D(2) dopamine receptor (Homo sapiens), sequence (P14416 whole entry, looked up): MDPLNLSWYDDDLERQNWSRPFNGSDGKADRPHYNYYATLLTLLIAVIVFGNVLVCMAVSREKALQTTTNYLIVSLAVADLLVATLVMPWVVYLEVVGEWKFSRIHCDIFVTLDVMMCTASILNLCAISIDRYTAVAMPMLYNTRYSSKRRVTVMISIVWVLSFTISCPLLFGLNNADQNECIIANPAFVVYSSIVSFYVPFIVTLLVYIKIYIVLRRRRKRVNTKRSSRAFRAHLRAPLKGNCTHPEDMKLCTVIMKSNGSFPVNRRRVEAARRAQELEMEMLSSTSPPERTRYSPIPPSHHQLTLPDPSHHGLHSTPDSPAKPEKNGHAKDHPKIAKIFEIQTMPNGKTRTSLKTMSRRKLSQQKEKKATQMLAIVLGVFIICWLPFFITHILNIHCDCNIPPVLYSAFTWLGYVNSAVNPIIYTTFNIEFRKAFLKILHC
Outline: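 HEK293 cells stably expressing DRD2 were cultured 24 h at 37 C, then given Ro20-1724 (0.1 mM final) and compounds for 10 min at room temperature. NKH477 (200nM) was then added for 30 min. cAMP was read by HTRF.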

Measured: Potency

C=CCOCC(O)CO (configuration not stated)
inactive: all assays above

Oc1ccc(O)c2c(O)cccc12
not listed: [18]
inactive: all other assays above
